# Results: the supplement of paper PMC8728848
# Shown is part of a subset that was picked to be rich in the strongest signals.
# B1: SRS6 (Toxoplasma gondii), Q9NH12 (protein)
# chain: MARTGSMQQRRGGFQTTARMLMAVCVSGVLLLSSGPSSANKLTEGQQNQNSGPGAATQEGPTIEGAVAKCVLKTTAAENGSSRAKNTTGLTLSKENLVVSLQCSGEKNAIVPKDQKKVCSAAPNAKVADCKGADTDKQVTLKSLLGTSGDIQWEKTIVSTDNKGEVMTLKIKESELPLFDKAFFVGCEEDKAQTRTSQATECKVNVSVKARPSTVGENNVVTCAYGKDSNPRPLEVEMSADNDTLTIDCGTDGSLKPTKYTEEFCVTDNSQLESCTTKKFSEILPTFLPSWWVSDSQNGSAKLTIPESGFPEEQQQFRLGCVPKKTTQSPQANPSVKTEKEEGAQNTDASTSNCSVIVTVKASNFSSLASSIAPTAAVAGGAAALTGFLVGSF
# How the values were obtained:
# Test in all cases: glycan array binding signal (z-score within array); higher = stronger binding
# Details in all cases: glycan notation: IUPAC condensed, linker removed
# [1] = biological target: Fuc(a1-2)Gal(b1-3)GalNAc(b1-3)Gal
# Outline: (§1)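 The binding signal is a Z-score computed within each array and averaged over linkers. Arrays of the same protein sequence at different concentrations or buffers were also averaged together. Data originate from 3228 arrays in the Consortium for Functional Glycomics database, kept only where the protein sequence was available.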
# [2] = biological target: Fuc(a1-2)Gal(b1-4)GlcNAc(b1-2)Man(a1-3)[Fuc(a1-2)Gal(b1-4)GlcNAc(b1-2)Man(a1-6)]Man(b1-4)GlcNAc(b1-4)GlcNAc
# Outline: as §1
# [3] = biological target: Fuc(a1-2)Gal(b1-4)[Fuc(a1-3)]GlcNAc
# Outline: as §1
# [4] = biological target: Fuc(a1-2)[Gal(a1-3)]Gal(b1-4)Glc
# Outline: as §1
# [5] = biological target: Fuc(a1-2)[GalNAc(a1-3)]Gal(b1-4)GlcNAc(b1-3)Gal(b1-4)GlcNAc(b1-3)Gal(b1-4)GlcNAc
# Outline: as §1
# Gal(a1-3)Gal = biological target: Gal(a1-3)Gal
# Outline: as §1
# [6] = biological target: Gal(a1-3)Gal(b1-4)GlcNAc(b1-3)GalNAc
# Outline: as §1
# [7] = biological target: Gal(a1-3)Gal(b1-4)[Fuc(a1-3)]GlcNAc(b1-2)Man(a1-3)[Gal(a1-3)Gal(b1-4)[Fuc(a1-3)]GlcNAc(b1-2)Man(a1-6)]Man(b1-4)GlcNAc(b1-4)GlcNAc
# Outline: as §1
# Gal(a1-3)GalNAc = biological target: Gal(a1-3)GalNAc
# Outline: as §1
# Gal(b1-3)Gal(b1-4)GlcNAc = biological target: Gal(b1-3)Gal(b1-4)GlcNAc
# Outline: as §1
# [8] = biological target: Gal(b1-3)GlcNAc(b1-2)Man(a1-3)[Gal(b1-3)GlcNAc(b1-2)Man(a1-6)]Man(b1-4)GlcNAc(b1-4)[Fuc(a1-6)]GlcNAc
# Outline: as §1
# [9] = biological target: Gal(b1-4)GlcNAc(b1-2)Man(a1-3)[Gal(b1-4)GlcNAc(b1-2)Man(a1-6)]Man(b1-4)GlcNAc(b1-4)GlcNAc
# Outline: as §1
# [10] = biological target: Gal(b1-4)GlcNAc(b1-2)Man(a1-3)[Gal(b1-4)GlcNAc(b1-2)Man(a1-6)]Man(b1-4)GlcNAc(b1-4)[Fuc(a1-6)]GlcNAc
# Outline: as §1
# [11] = biological target: Gal(b1-4)GlcNAc(b1-3)Gal(b1-4)GlcNAc(b1-3)Gal(b1-4)GlcNAc
# Outline: as §1
# [12] = biological target: Gal(b1-4)GlcNAc(b1-3)Gal(b1-4)[Fuc(a1-3)]GlcNAc(b1-3)Gal(b1-4)[Fuc(a1-3)]GlcNAc
# Outline: as §1
# [13] = biological target: Gal(b1-4)GlcNAc(b1-3)[GlcNAc(b1-6)]Gal(b1-4)GlcNAc
# Outline: as §1
# Gal6S(b1-4)Glc6S = biological target: Gal6S(b1-4)Glc6S
# Outline: as §1
# GalNAc(a1-3)Gal = biological target: GalNAc(a1-3)Gal
# Outline: as §1
# [14] = biological target: GlcNAc(a1-4)Gal(b1-4)GalNAc
# Outline: as §1
# [15] = biological target: GlcNAc(a1-4)Gal(b1-4)GlcNAc(b1-3)Gal(b1-4)[Fuc(a1-3)]GlcNAc(b1-3)Gal(b1-4)[Fuc(a1-3)]GlcNAc
# Outline: as §1
# [16] = biological target: GlcNAc(b1-2)Man(a1-3)[GlcNAc(b1-2)Man(a1-6)]Man(b1-4)GlcNAc(b1-4)[Fuc(a1-6)]GlcNAc
# Outline: as §1
# [17] = biological target: Man(a1-3)[Man(a1-6)]Man(a1-6)[Man(a1-2)Man(a1-3)]Man(b1-4)GlcNAc(b1-4)GlcNAc
# Outline: as §1
# [18] = biological target: Neu5Ac(a2-3)Gal(b1-4)GlcNAc(b1-3)Gal(b1-4)GlcNAc
# Outline: as §1
# [19] = biological target: Neu5Ac(a2-3)Gal(b1-4)[Fuc(a1-3)]GlcNAc
# Outline: as §1
# [20] = biological target: Neu5Ac(a2-3)GalNAc(b1-4)GlcNAc
# Outline: as §1
# Neu5Ac(a2-6)Gal = biological target: Neu5Ac(a2-6)Gal
# Outline: as §1
# [21] = biological target: Neu5Gc(a2-3)Gal(b1-4)[Fuc(a1-3)]GlcNAc
# Outline: as §1
# [22] = biological target: Neu5Gc(b2-6)Gal(b1-4)GlcNAc
# Outline: as §1
binder,measurement,setting,value
B1,glycan array binding signal (z-score),[1],1.86
same,glycan array binding signal (z-score),[2],1.71
same,glycan array binding signal (z-score),[3],0.016
same,glycan array binding signal (z-score),[4],-0.753
same,glycan array binding signal (z-score),[5],-0.105
same,glycan array binding signal (z-score),Gal(a1-3)Gal,0.351
same,glycan array binding signal (z-score),[6],0.006
same,glycan array binding signal (z-score),[7],0.436
same,glycan array binding signal (z-score),Gal(a1-3)GalNAc,-0.288
same,glycan array binding signal (z-score),Gal(b1-3)Gal(b1-4)GlcNAc,-0.549
same,glycan array binding signal (z-score),[8],1.28
same,glycan array binding signal (z-score),[9],-0.558
same,glycan array binding signal (z-score),[10],3.04
same,glycan array binding signal (z-score),[11],2.32
same,glycan array binding signal (z-score),[12],-0.096
same,glycan array binding signal (z-score),[13],0.169
same,glycan array binding signal (z-score),Gal6S(b1-4)Glc6S,4.38
same,glycan array binding signal (z-score),GalNAc(a1-3)Gal,0.054
same,glycan array binding signal (z-score),[14],0.375
same,glycan array binding signal (z-score),[15],0.807
same,glycan array binding signal (z-score),[16],13.7
same,glycan array binding signal (z-score),[17],1.44
same,glycan array binding signal (z-score),[18],2.13
same,glycan array binding signal (z-score),[19],-0.808
same,glycan array binding signal (z-score),[20],-0.177
same,glycan array binding signal (z-score),Neu5Ac(a2-6)Gal,0.288
same,glycan array binding signal (z-score),[21],0.103
same,glycan array binding signal (z-score),[22],0.403
